# Measured values as given in PubChem BioAssay AID2315 (National Center for Advancing Translational Sciences (NCATS), 2010).
# Values joined by “and” are separate entries in the source; they are usually repeats but may differ in a detail not shown here. Identical values can stand only once. The whole screen tested about 290,000 compounds, of which about 27,000 (9.3%) were called active. Rule as the data show it: active = inhibition mostly above about 28% (no sharp cut-off); inactive = mostly below about 43%. This excerpt belongs to a sample that is enriched for actives.
# Assay: A qHTS for Small Molecule Inhibitors of Shiga Toxin; also: 0% is about no effect
# Conditions: Vero cells, Shiga toxin protein synthesis inhibition reporter; at 38.7 µM, hits give high values
row,SMILES,inhibition
1,CC(Oc1cccc(Cl)c1)C(=O)NC1CC(C)(C)NC(C)(C)C1 (stereo not given),-11.3% (inactive)
2,Cc1ccc(-c2cn(S(=O)(=O)c3cccc([N+](=O)[O-])c3)nc2N)cc1,13.5% (inactive)
3,Oc1[nH]c2ccc(Br)cc2c1N=Nc1nn[nH]n1,2.43% (inactive)
4,COC(=O)c1c(NC(=O)c2ccc(S(=O)(=O)N3CCOCC3)cc2)sc2c1CCN(C(C)C)C2,-17.4% (inactive)
5,Cc1nc2cc(NC(=O)NC3CC3)ccc2n1C,27.2% (inactive)
6,CCN1C(=O)/C(=c2\s/c(=C3\Sc4ccccc4N3C)c(=O)n2C)N(C)C1=S,40.9% (active)
7,CC(C)(O)C#Cc1ccc(CN2CCC(CO)(CCc3ccccc3)CC2)cc1,-5.12% (inactive)
8,FC(F)(F)C1CCCN(c2nsc3ccccc23)C1 (stereo not given),-5.61% (inactive)
9,COc1ccccc1NC(=O)c1cc(N2C(=O)C3C4CCC(C4)C3C2=O)ccc1Cl (stereo not given),-3.33% (inactive)
10,COc1ccc(OCc2cc(C(=O)N3CCCC3)no2)c2ccccc12,147% (active)
11,O=C(NCCCN1CCOCC1)c1cc(-c2cccc(O)c2)on1,23.1% (inactive)
12,COc1ccc(Cl)cc1NC(=O)c1cccc(N2C(=O)C3CC=CCC3C2=O)c1 (stereo not given),-4.45% (inactive)
13,COc1cc2ccccc2cc1C(=O)Nc1ccc(NC(=O)c2cccs2)cc1,15.8% (inactive)
14,O=S(=O)(Cc1cc(Cl)nc(-c2cccnc2)n1)c1ccccc1,40.3% (inactive)
15,CCCCC(CC)CNCc1cccn1CCN1CCOCC1 (stereo not given),-23.2% (inactive)
16,CCN(C(=O)CSc1ncn[nH]1)c1cccc2ccccc12,9.31% (inactive)
17,Cc1cc(C)c2nc(SCCC#N)nc(C)c2c1,27.9% (inactive)
18,Cc1ccc(CNC(=O)CCC(=O)N2CC(C)Sc3ccccc32)cc1 (stereo not given),10.9% (inactive)
19,COc1ccc(C(=O)N[C@H](C(=O)NCc2ccccc2)C(C)C)cc1,2.84% (inactive)
20,O=C(NCCc1c[nH]c2ccccc12)C(=O)NCC1CCCO1 (stereo not given),-8.17% (inactive)
21,Cn1cc([N+](=O)[O-])c(C(=O)Nc2cnn(Cc3ccc(F)cc3)c2)n1,7.88% (inactive)
22,COc1cccc(N2C(=O)CN(Cc3ccccc3)C2=S)c1,24.3% (inactive)
23,Cc1nccn1CCCNC(=O)CC1C(=O)NCCN1Cc1ccc(Cl)c(F)c1 (stereo not given),-1.1% (inactive)
24,COc1ccc(Nc2oc(-c3ccccc3Cl)nc2C#N)cc1,20.6% (inactive)
25,CC(=O)C1C(c2ccc(Cl)cc2)NC(=O)NC1(O)C(F)(F)F (stereo not given),-1.27% (inactive)

row,SMILES,inhibition
1,COc1ccc(/C=N/Nc2ncnc3sc4c(c23)CCCC4)cc1O,79.2% (active)
2,COc1ccc(C)cc1-n1nnnc1SCC(=O)c1cc(C)n(Cc2ccco2)c1C,-3.11% (inactive)
3,COc1ccc(CN2CCC(=O)c3ccccc3S2(=O)=O)cc1,-3.72% (inactive)
4,Cc1ccc(Nc2ncnc3c2cnn3C)c(C)c1,2.4% (inactive)
5,COc1ccc(C(=O)NC2CC2)cc1OC1CCN(Cc2ccc(SC)cc2)CC1,-0.345% (inactive)
6,CCC(=O)N1CCCc2ccccc21,14.2% (inactive)
7,Cc1ccc(Nc2c(F)c(F)c(F)c(F)c2C(=O)O)c(C)c1,-5.02% (inactive)
8,Cc1ccc(CNC(=O)Cc2cn(C)c3ccccc23)cc1,12.6% (inactive)
9,CN(C)C(=O)Cn1c(=O)n(S(=O)(=O)c2ccccc2)c2ccccc21,-3.04% (inactive)
10,CC(c1ccccn1)N(C)C(=O)c1ccc2nc(Cc3cccc(Cl)c3)oc2c1 (stereo not given),73.2% (active)
11,CCn1c(Cc2ccc(OC)cc2)nnc1SCC(=O)Nc1ccc(N2CCOCC2)cc1,1.72% (inactive)
12,CC(CC(=O)N1CCN(S(=O)(=O)c2ccccc2)CC1)n1cncn1 (stereo not given),-9.3% (inactive)
13,N/C(=N\OC(=O)/C=C/c1ccccc1)c1ccc(Br)cc1,6.16% (inactive)
14,CC(CCn1cccn1)NC(=O)CCc1nnc(CCc2ccccc2)o1 (stereo not given),-10.4% (inactive)
15,Cc1ccc(-c2csc(-c3c[nH]c4ccccc34)n2)cc1,111% (active)
16,O=C(CN1CCN(Cc2ccccc2)CC1)Nc1ccc(F)c(F)c1,14.5% (inactive)
17,CC(Cc1cccs1)N(Cc1ccc(Cl)cc1)C(=O)c1ccncc1 (stereo not given),-3.64% (inactive)
18,Cc1c(NC(=S)NCc2ccc(F)cc2)cccc1[N+](=O)[O-],-13.6% (inactive)
19,COc1ccccc1/C=C1\SC(=O)N(CCC(=O)N(C)C2CCS(=O)(=O)C2)C1=O (stereo not given),18.1% (inactive)
20,O=C(Cn1c[n+](CC(=O)c2ccc([N+](=O)[O-])cc2)cn1)c1ccc([N+](=O)[O-])cc1,-3.01% (inactive) and 31.4% (inactive)
21,CCOC(=O)N1CCN(S(=O)(=O)N2CCCC(C(=O)NCCCN3CCC(C)CC3)C2)CC1 (stereo not given),-4.12% (inactive)
22,C=CCNC(=O)c1ccc(C)c(Br)c1,19.7% (active)
23,CCC(C)NC(=O)CSC1=Nc2ccccc2C2=NC(CCC(=O)NCc3ccco3)C(=O)N12 (stereo not given),-9.08% (inactive)
24,COc1ccc(N2CCN(C(=O)c3cccs3)CC2)cc1,41.6% (inactive)
25,CC1CCC(NC(=O)C2c3ccccc3C(=O)N2Cc2ccc3c(c2)OCO3)CC1 (stereo not given),15.2% (inactive)

row,SMILES,inhibition
1,CCOc1cccc(C(=O)Nc2cnn(Cc3ccccc3)c2)c1,17.4% (inactive)
2,COc1ccccc1CN1CC(C(=O)NCCc2cn[nH]c2)CCC1=O (stereo not given),22% (inactive)
3,COCCC(=O)N1CCC(Oc2ccc(C(=O)NCc3ccon3)cc2)CC1,-10.3% (inactive)
4,CC1CC(C)CN(C(=O)CCNC(=O)Cn2cnc3ccccc3c2=O)C1 (stereo not given),-11.9% (inactive)
5,Cc1ccc(S(=O)(=O)N(Cc2ccccc2)c2ccccn2)cc1[N+](=O)[O-],5.85% (inactive)
6,CCCCCNC(=O)Cc1ccc(OC)cc1,35.5% (inactive)
7,CNc1nc(-c2ccccc2)cc(-c2ccccc2)n1,1.28% (inactive)
8,O=C(NCCCn1ccnc1)c1cc(Br)c(Br)s1,-8.29% (inactive)
9,COc1ccc(C(=O)Cc2cnn(-c3ccccc3)c2)c(O)c1,104% (active)
10,CCCCSc1nnc(-c2ccc(C)cc2)o1,63.2% (active)
11,CCNc1c(NS(=O)(=O)c2ccc(C3CCCCC3)cc2)c(=O)oc2ccccc12,-11.4% (inactive)
12,COc1ccc(-c2nnc3n2CCCCC3)cc1,5.25% (inactive)
13,Cc1cccc(NC(=S)Nc2ccc3cn[nH]c3c2)c1,-14.2% (inactive)
14,COc1ccc2[nH]cc(CCN3C(=O)c4ccc(C(=O)O)cc4C3=O)c2c1,60.8% (active)
15,COc1cccc(N(CC(=O)NC2CCCCCC2)S(=O)(=O)c2ccccc2)c1,-29.3% (inactive)
16,O=C(CN1C(=O)NC2(CCCCC2)C1=O)NCCc1c[nH]c2ccccc12,-14% (inactive)
17,CC(C)CNC(=O)CC(NCC(C)C)C(=O)O (stereo not given),-15% (inactive)
18,CCN(CC)S(=O)(=O)c1cc(C(=O)Nc2ccccn2)ccc1C,119% (active)
19,CCc1ccc(NC(=O)c2ccc(Cn3cc([N+](=O)[O-])cn3)cc2)cc1,51.8% (inactive)
20,Cc1ccc2[nH]c(=O)c(CC(=O)O)c(-c3ccccc3)c2c1,1.65% (inactive)
21,O=C(CN1C(=O)CSC1=O)N1CCCC(Nc2ccc(F)cc2)C1 (stereo not given),0.485% (inactive)
22,Cc1cc2ccccn2c1C(=O)c1cccc(F)c1,21% (inactive)
23,COc1cc(Br)c(-c2sc(Nc3ccccc3)n[n+]2-c2ccccc2)cc1OC,-9.06% (inactive)
24,Cc1ccc(Nc2nc(Cl)c(C=O)s2)cc1,39.5% (active)
25,Cc1ccc(NC(=O)OCCNC(=O)c2ccncc2)cc1,47.9% (inactive)

row,SMILES,inhibition
1,COc1ccc(/C=C/c2c(-c3cccc(C)c3)oc3ccc(-c4ccc5c(c4)OCO5)cc23)cc1,-4.7% (inactive)
2,Fc1cccc(Cl)c1COc1ccc(-c2nnco2)cc1,30.1% (inactive)
3,O=C(NCCCn1ccnc1)C(=O)c1cn(CC(=O)N2CCCCCC2)c2ccccc12,-6.62% (inactive)
4,Cc1ccnc(NC(=O)c2ccoc2C)c1,62.3% (active)
5,O=C(CCC1CCCC1)N=C1SC2CS(=O)(=O)CC2N1Cc1ccccc1 (stereo not given),14.2% (inactive)
6,CC(=O)C1=C(O)C(=O)N(c2ccc(Br)cc2)C1c1ccc([N+](=O)[O-])cc1 (stereo not given),-5.69% (inactive)
7,O=C(CCS(=O)(=O)c1ccccc1)NC1CCCC1,55.4% (active)
8,C/C(=N/NC(=O)c1ccncc1)c1ccc2c(c1)OCO2,1.65% (inactive)
9,COc1cc(NC(=O)Nc2ccc(C)cc2)cc([N+](=O)[O-])c1,-2.21% (active)
10,O=C(CCc1ccc(S(=O)(=O)NC2CCCCC2)cc1)NCc1ccccc1,-10% (inactive)
11,c1ccc(-c2cn3cccnc3n2)cc1,58.5% (active)
12,C=CCN(C(=O)Nc1ccc2oc(C)nc2c1)c1ccccc1,117% (active)
13,CCC1=Nc2cc(C(=O)NCCCN3CCOCC3)ccc2Sc2ccc(Br)cc21,-9.37% (inactive)
14,Cc1csc(Nc2ccc(Cl)cc2)[n+]1-c1ccc(Cl)cc1,19.3% (inactive)
15,O=C(O)C1CCCCC1C(=O)N1CCN(S(=O)(=O)c2ccc(F)cc2)CC1 (stereo not given),-21.1% (inactive)
16,CC/C(=N\NC(=O)c1ccccc1O)c1c(O)n(Cc2ccccc2)c(=O)[nH]c1=O,58.6% (active)
17,CC1CN(S(=O)(=O)c2cccc(C(F)(F)F)c2)CN1C(=O)N1CCOCC1 (stereo not given),29.9% (inactive)
18,O=C(c1c(F)cccc1Cl)N1CCN(S(=O)(=O)c2ccc3c(c2)OCCCO3)CC1,-6.3% (inactive)
19,Cc1ccc(SCC(CC(C)C)N2CCN(CCc3ccccc3)CCC2=O)cc1 (stereo not given),64.5% (active)
20,COc1ccccc1C1/C(=C(/O)c2ccc(OC(C)C)cc2)C(=O)C(=O)N1c1cc(C)on1 (stereo not given),-22.9% (inactive)
21,CC(O)c1ccc(OCCN(C)c2ccccn2)cc1 (stereo not given),87.4% (active)
22,Cc1ccc(NNC(=O)c2cccs2)cc1Cl,22.1% (inactive)
23,N#C/C=C1\Sc2ccccc2C(=O)N1CC(=O)N1CCN(S(=O)(=O)c2ccccc2)CC1,122% (active)
24,NC(=O)C1CCN(C(=O)c2ccc3c(=O)n(Cc4cccc(Br)c4)c(=S)[nH]c3c2)CC1,0.712% (inactive)
25,O=C(NNC(=O)c1csc(-c2cccnc2)n1)Nc1ccc(Cl)cc1,4.07% (inactive)
